In all, about 1,200 compounds went through this assay and about 650 (54%) were called active. Not shown: some 5% with an inconclusive outcome.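 The calls were made as follows: active = signal-lowering curve whose fitted half-maximal concentration is at or below ten times the top valid dose tested; inconclusive = flat curve with 30 to 70% inhibition, or poor fit; inactive = signal increase, flat within 30%, or potency beyond limit.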 So high a share suggests a set chosen from earlier hits. A selection follows. Entries with a potency or affinity are not part of this list.
Test: inhibitors of LMP1-driven NF-kB reporter, dose response, cell-based, HEK293, luciferase, cherry-pick (AID 588343)
Conditions: HEK293 LMP1 TES2 NF-kB luciferase reporter, 16 h; series mostly up to 35 µM

outcome, inactive:
CC(C)(C)c1nc2c(s1)CCc1onc(-c3ccc(Br)cc3)c1-2, O=C(O)c1ccc(C=NNC(=O)c2cccc3ccccc23)cc1, CS(=O)(=O)Nc1ccc(C2=NN(S(C)(=O)=O)C(c3ccccc3)C2)cc1 (configuration not stated), CC(=O)NC(CCS(C)(=O)=O)C(=O)Nc1ccc(Cl)c(Cl)c1 (configuration not stated), Cc1cc(C)c(OCCn2ccnc2)c(C)c1, COCCn1c(SCCN2CCOCC2)nc2c1c(=O)[nH]c(=O)n2C, CN1CCN(C(=O)C2=C[C@@H](C(C)(C)C)C[C@@H](OCc3ccc(CO)cc3)O2)CC1, COC(=O)[C@H](C)[C@H]1C[C@]1(C)[C@H](NC(=O)OCc1ccccc1)c1ccccc1, Cc1nc(C)n(C(C)CNC(=O)c2ccco2)n1 (configuration not stated), O=C1CCCN2N=C(SCC(=O)Nc3ccc(Br)cc3)SC2=N1, CSc1nc(C)cc(C)c1C#N, CC(=O)c1ccc(-n2nnnc2SCC(=O)N2CCc3ccccc3C2)cc1, CCSc1nnc(NC(=O)CSc2nnc(-c3c[nH]c4ccccc34)n2CC)s1, COc1ccc(S(=O)(=O)N2CCN(CC(=O)Nc3cc(OC)cc(OC)c3)CC2)cc1, Cc1cccc(S(=O)(=O)N2CCCc3ccccc32)c1, COc1ccc(C(=O)CN(CCC(=O)O)S(=O)(=O)c2ccc([N+](=O)[O-])cc2)cc1, COc1cc(C(c2sc3nc(C)nn3c2O)N2CCc3ccccc3C2)cc(OC)c1OC (configuration not stated), O=C(OCc1ccccc1F)c1cc2ccccc2cc1O, Nc1cc(=O)[nH]c(SCCSc2cc(Cl)ccc2Cl)n1, OCCN(CCO)CC(O)COCCC12CC3CC(CC(C3)C1)C2 (configuration not stated), CN=C1S/C(=C\c2ccc(O)c(Br)c2)C(=O)N1C, CC(=O)OCC(=O)[C@@]1(O)CC[C@H]2[C@@H]3CCC4=CC(=O)CC[C@]4(C)[C@H]3[C@@H](O)C[C@@]21C, Cc1cccc(-n2c(O)c(C=Nc3c(C)n(C)n(-c4ccccc4)c3=O)c3ccccc3c2=O)n1, O=c1c(O)c(-c2ccc(O)c(O)c2)oc2cc(O)cc(O)c12, CN(Cc1ccccc1)c1nc(N)c([N+](=O)[O-])c(NCc2ccccc2)n1, COc1ccccc1C(=O)Nc1c[nH]c(=O)[nH]c1=O, COc1ccc(N2C(=O)C(Cl)=C(NCc3ccccc3)C2=O)cc1, COc1ccc(N2Cc3cccc(C(=O)NC(C)CCc4ccco4)c3C2=O)cc1 (configuration not stated), Cc1cc(=O)[nH]c(=S)[nH]1, C=CC[N+](C)(C)C/C(Cl)=C(\Cl)c1ccccc1, O=c1cc(C2CCCCC2)[nH]c(=O)[nH]1, CC(C)NC(=O)N(C)C[C@H]1Oc2c(NC(=O)Nc3ccc4c(c3)OCO4)cccc2C(=O)N([C@H](C)CO)C[C@@H]1C, Cc1ccc(S(=O)(=O)N2CCN(C(=O)COC(=O)COc3ccc(Cl)cc3)CC2)c(C)c1, COc1cc2cc(C(=O)N3CCN(c4ccccc4OC)CC3)[nH]c2cc1OC, CCC(C)N1C(=O)CCC1C(=O)N1CCN(c2ccc(F)cc2)CC1 (configuration not stated), O=C1c2cccc3c(O)ccc(c23)C(=O)N1c1ccc(Cl)cc1, O=C(CC(c1ccc(F)cc1)c1ccco1)N1CCOCC1 (configuration not stated), Fc1cccc(Cl)c1/C=N/n1c(-c2cccnc2)n[nH]c1=S, O=C(NCc1ccco1)C1CC(=O)N(c2cccc(Cl)c2)C1 (configuration not stated), COc1ccc(/C=C/C(=O)OCC(=O)NCc2ccco2)cc1OC, COc1cc(NCCCCCCN)c2ncccc2c1OC, O=C(Nc1ccc(F)c(F)c1)C1CCCCC1, COC(=O)c1ccccc1NC(=O)CSc1nnnn1C, Cc1ccc(S(=O)(=O)N2CCN(C(=O)CSc3nnnn3C)C2)cc1, O=C1c2ccccc2C(O)N1Cc1ccccc1 (configuration not stated), Cc1cc(=S)[nH]c2ccccc12, Cc1ccc(-n2c(=O)c3c(c4cc(C)ccc4n3C)n(CC(=O)NCC3CCCO3)c2=O)cc1 (configuration not stated), COC(=O)c1c(O)ccc(Oc2ccccc2)c1C(=O)OC, CC1CCN(CCOc2ccc(C(=O)c3ccccc3)cc2)CC1, NC(=O)OCC(COC(N)=O)c1ccccc1, O=C(O)c1ccccc1Nc1cccc(OCc2ccc3ccccc3n2)c1, CCN(CC)S(=O)(=O)c1ccc(N=NC2=C(O)CCCC2=O)cc1, Cc1cc(NC(=O)CSc2ccnc(=O)[nH]2)no1, COC(=O)c1c(NC(=O)c2nn(C)cc2Cl)sc2c1CCCC2, Nc1ccccc1SC1CC(=O)N(c2ccccc2Cl)C1=O (configuration not stated), Cc1ccc(S(=O)(=O)N[C@H](C(=O)N2CCC(C(=O)N[C@@H](CC(=O)O)C(=O)O)CC2)C(C)C)cc1, CCCSc1ccc([C@@H]2[C@H]3C(=O)N(C)C(=O)[C@H]3[C@]3(C(=O)OC)CCCN23)cc1OC, CC(C)N1CCN(c2ccc(OC[C@H]3CO[C@](Cn4cncn4)(c4ccc(Cl)cc4Cl)O3)cc2)CC1, COC(=O)C1=C(C(=O)c2ccccc2)C(c2ccccc2)n2nnnc2N1 (configuration not stated), Cc1cc(C)n2nc(CC(=O)NC3CCCCCC3)nc2n1, Cc1cc(=O)[nH]c(N/N=C/c2ccc(C)o2)n1, Cc1cc(C)c2sc(NC(=O)C3CC3)nc2c1, CCSC1=C(C#N)C(c2ccc(C)o2)CC(=O)N1 (configuration not stated), CC(=O)/C=C/c1ccccc1O, COc1ccc(-c2csc(Nc3cccc(C)n3)n2)cc1OC, CCOC(=O)c1c(NC(=O)C2C3CCC(O3)C2C(=O)O)sc(C)c1-c1ccc(F)cc1 (configuration not stated), CCN1C(=O)[C@@H]2[C@@H](c3ccc(-c4ccc(Cl)c(Cl)c4)cc3)N3CCC[C@@]3(C(=O)OC)[C@@H]2C1=O, COc1ccc([C@H]2N[C@]3(CCCN(Cc4ccco4)C3=O)[C@H]3C(=O)N(Cc4ccccc4)C(=O)[C@@H]23)cc1, O=C1N[C@@H](Cc2c[nH]c3ccccc23)COC(=O)[C@H](Cc2ccc(F)cc2)C/C=C\C[C@H]1CC(=O)N(CCO)Cc1ccccc1, Cc1sc2nc(SCC(=O)OC(C)C)n(C)c(=O)c2c1C, CCCCCn1c(N2CCOCC2)nc2c1c(=O)n(CC(N)=O)c(=O)n2C, COc1cc2c(CCNC(C)=O)c[nH]c2cc1Cl, CC(C)OCCCNC(=O)C1CCC(CNS(=O)(=O)c2ccccc2)CC1 (configuration not stated), O=S(=O)(NC1c2cccc3cccc(c23)C1Sc1ncccn1)c1ccccc1 (configuration not stated), COc1ccc(C(=O)NCCNc2nc3cc(C)c(C)cc3cc2C)cc1, Cc1onc(-c2ccccc2)c1C(=O)NC(=S)NNC(=O)c1ccc(O)cc1O, CCC(C)(C)NC(=O)C(c1ccc(F)cc1)N(CCOC)C(=O)CCC(=O)Nc1nccs1 (configuration not stated), COc1cccc(C(=O)OCn2nnc3ccccc3c2=O)c1OC, O=C(N/N=C/c1cccnc1)c1cc(-c2cccs2)nc2ccccc12, O=C(O)c1ccc(C=NN=C2c3ccccc3-c3ccccc32)cc1, CNC(=S)Nc1ccc2nc(C)c(C)nc2c1, O=C1CC(c2cccs2)Cc2nc(NC(=O)C3CC3)ncc21 (configuration not stated), CC(C)[C@H](N[C@@H](C)c1ccccc1)c1c(O)ccc2ccccc12, CCn1c(SC(C)C)nnc1-c1c[nH]c2ccccc12, COc1ccccc1-n1c(-c2ccccc2)n[nH]c1=S, CC(=O)c1cc(C(=O)Nc2ccc(C(=O)O)cc2)oc1C, COc1ccc(-c2nc(CN3CCC(C(=O)N4CCOCC4)CC3)c(C)o2)cc1C, COc1ccc(-n2cnc3c(cnn3CCC#N)c2=N)cc1, O=C(N/C(=C/c1ccc(Br)cc1)C(=O)N1CCOCC1)c1ccc(Br)o1, CCN(CC(=O)NCc1ccc(F)cc1)CC(=O)Nc1cc(S(=O)(=O)N(C)C)ccc1C, O=C(Nc1cc(Cl)ccc1Cl)C1Cc2ccccc2O/C1=N\O (configuration not stated), COc1ccc(CNC(=O)N2[C@H]3CC[C@@H]2C=C(c2ccc(F)cc2OCc2ccccc2)C3)cc1OC, Cc1cccc(Cn2nc(-n3cccc3)c3c(C)cc(C)nc32)c1, Clc1cccc(CN2CCCCCC2)c1, CN1CCc2cccc3c2C1Cc1ccc(O)c(O)c1-3 (configuration not stated), CCOc1ccccc1C(=O)NC1CC2CCCC(C1)N2Cc1nnnn1Cc1ccco1 (configuration not stated), COc1ccccc1NC(=O)C(=O)N/N=C(\C)CC(=O)Nc1ccccc1C(F)(F)F, COc1ccc(OC)c(NC(=O)COC(=O)COc2ccc(Nc3ccccc3)cc2)c1, S=C(NN=C1C2CC3CC(C2)CC1C3)Nc1ccccc1, COc1ccc(S(=O)(=O)N2CCCCCC2)cc1C(=O)OCc1cccc(OC)c1OC, CC(=O)Nc1ccc(S(=O)(=O)N2CCCC2)cc1, COC(=O)c1cc2n(n1)CCN(Cc1ccccc1Cl)C2=O, COC(=O)CCCC[C@@H]1SC[C@@H](NC(=O)OC)[C@@H]1NC(=O)OC, N#CCCn1cc(C(=O)Nc2ccccn2)c(-c2ccccc2)n1, C/C(=N\Nc1ccc(C(F)(F)F)cc1[N+](=O)[O-])C(C)C, CN(CC(=O)Nc1cccnc1)S(=O)(=O)c1ccc(Br)cc1, COc1ccc(S(=O)(=O)N2CCOCC2)cc1NC(=O)COC(=O)CCS(=O)(=O)c1ccc(C)cc1

— PubChem BioAssay AID588343 (Broad Institute, 2011)
